Hit rate of the full screen: of about 260,000 compounds, about 1,500 (0.58%) were called active. Another 5% or so got no clear call; they are omitted.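 How the source made its calls: active means inhibition above a set limit at one or more doses, reproduced on every date tested; inconclusive means results disagree between test dates, or hit never tested in dose response; inactive means the rest.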 A selection follows. Entries with a potency or affinity are not part of this list.
These molecules were tested against Virion infectivity factor (Human immunodeficiency virus type 1 group M subtype B (isolate BH10)) + Virion infectivity factor (Human immunodeficiency virus type 1 group M subtype B (isolate BRU/LAI)) + Virion infectivity factor (Human immunodeficiency virus type 1 group M subtype B (isolate PCV12)) + Virion infectivity factor (Human immunodeficiency virus type 1 group M subtype B (isolate HXB2)) + DNA dC->dU-editing enzyme APOBEC-3G (Homo sapiens) (UniProt P69720+P69721+P69722+P69723+Q9HC16) (assay: HIV-1 Vif–A3G interaction blockers – biochemical, TR-FRET, GST-Vif 1-94, biotin-A3G peptide, dose response retest, primary screen (AID 1117319;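 further: Vif residues 1-94 fused to GST binding biotinylated APOBEC3G peptide 110-148; 0% = full assay without inhibitor and 100% = GST in place of GST-Vif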)). Settings: TR-FRET GST-Vif / biotin-A3G peptide binding; hits give high values.

inhibition, inactive:
O=C(OCC(=O)c1cccs1)c1ccc(NC(=O)c2ccco2)cc1 13.8%
CCCC[N+](C)(C)CCC(=O)NC(C)(C)CS(=O)(=O)[O-] 17.8%
CC1(NC(=O)CC[N+](C)(C)CCO)CS(=O)(=O)CC1S(=O)(=O)[O-] (configuration not stated) 11.7%
CC(=O)Nc1ccc(/C(C)=N/NS(=O)(=O)c2ccccc2)cc1 -13.2%
Cc1ccc(CN2CCSc3ccc(C(=O)NCc4ccco4)cc32)cc1 -7.52%
O=C1NC(=S)SC1=C1CCCCCC1 16.7%
CN1C(=O)C(=C2CCCCCC2)SC1=S 4.5%
O=C(Cn1ncc2c(=O)oc3ccccc3c21)NCCc1ccsc1 -2.92%
COC(=O)[C@@]1(C)[C@H]2C(=O)N(Cc3ccccc3)C(=O)[C@H]2[C@H]2CN(C)C(=NC3CCCCC3)N21 -5.32%
COCCn1c(SCC(=O)Nc2sccc2C(N)=O)nnc1-c1ccncc1 -0.42%
O=C(O)c1cnn2c(C(F)(F)F)cc(-c3ccco3)nc12 23%
CCOC(=O)c1cnn2c(C(F)(F)F)cc(-c3ccco3)nc12 17%
CC(=O)c1cn(N(C)c2ncc(C(F)(F)F)cc2Cl)c(=O)[nH]c1=O -1.96%
CCOc1ccccc1C(=O)NCC(=O)NNC(=O)c1cccc(S(=O)(=O)Nc2ccc(OC)cc2)c1 -2.98%
CC(C)C(=O)Nc1cccc(C(=O)N2CCCCC2C)c1 (configuration not stated) 12.2%
O=C(Nc1ccccc1)N1CCCC2CCCCC21 (configuration not stated) 7.94%
CCC(C)N1CCN(S(=O)(=O)c2ccc(NC(C)=O)cc2)CC1 (configuration not stated) -5.24%
Cn1c(=O)c2c(nc(CN3CCN(C(=O)c4ccco4)CC3)n2Cc2ccc(Cl)cc2)n(C)c1=O -6.63%
O=C(COc1ccccc1)N1CCN(S(=O)(=O)c2ccc(Cl)cc2)CC1 11.7%
COc1ccc(OCC(=O)N2CCN(S(=O)(=O)c3ccc(Cl)cc3)CC2)cc1 0.42%
Cn1c(N)c(C(=O)COC(=O)Cc2ccc(Cl)cc2)c(=O)n(C)c1=O 0.17%
CCS(=O)(=O)c1ccc2c(c1)N(S(C)(=O)=O)CC(C(=O)NN)O2 (configuration not stated) -7.03%
Cc1ccc2nc(SCC(=O)N3CCN(c4ccccc4)CC3)[nH]c2c1 -0.39%
O=C(CCN1C(=O)c2cccc([N+](=O)[O-])c2C1=O)Nc1nccs1 -4.6%
O=[N+]([O-])c1ccc(N2CCN(c3ccccc3O)CC2)c(Cl)c1 -0.29%
NC(=O)C1CCN(c2ccc([N+](=O)[O-])cc2Cl)CC1 12.1%
N#Cc1csc(CCNC(=O)c2ccccc2)n1 -7.18%
Clc1ccccc1CSc1ncccn1 -2.52%
CSc1nnc(-c2ccco2)n1-c1ccccc1 5.76%
c1ccc(CSc2n[nH]c(-c3ccco3)n2)cc1 28.1%
CSc1ccc(-c2ccco2)nn1 11.8%
Nn1c(SCc2ccccc2)nnc1-c1ccco1 2.72%
Nc1cc(N)nc(SCc2ccccc2Cl)n1 0.21%
CCC(C)[C@H]1CNC(=S)N1CCC12CC3CC(CC(C3)C1)C2 (some centres not stated) 28.7%
Cc1ccc(N(CC(=O)NCc2ccc3c(c2)OCO3)S(=O)(=O)c2c(C)noc2C)cc1 1.33%
CCc1ccc(-c2nc(CS(=O)CC(=O)NCCN3CCCCCC3)c(C)o2)cc1 (configuration not stated) -8.11%
CC1CN(C(c2cccs2)c2sc3ncnn3c2O)CC(C)O1 (configuration not stated) -3.12%
O=S(=O)(/N=C(/Nc1cccc2ccccc12)c1ccccc1)c1ccc(Br)cc1 3.03%
CCOC(=O)N1CCC(N2CCN(S(=O)(=O)c3ccc(C)cc3)CC2)CC1 3.57%
CCCCCCC(=O)Nc1ccc(Br)cn1 22.8%
CCCCC(=O)Nc1ccc(Br)cn1 -2.24%
C/C(=N/NC(=O)c1ccccc1)c1ccc(NC(=O)C(F)(F)F)cc1 1.31%
Cc1ccc(OCC(O)CNCc2ccc(F)cc2)cc1 (configuration not stated) 4.08%
O=C(Nc1ccc(CN2CCCCC2)cc1)c1cccc(F)c1 -2.63%
O=C(CSc1nc2ccccc2n1CCc1ccccc1)NC1CC1 16.5%
COc1ccc(C(=O)CSc2nc3ccccc3n2CC(=O)c2ccccc2)cc1 2.41%
CCC(C)[C@H](NC(=O)Nc1ccccc1F)C(=O)OC (some centres not stated) 85.4%
CC(=O)Nc1ccc(NC(=O)[C@@H](NC(=O)c2ccccc2F)C(C)C)cc1 2.31%
COc1ccc(NC(=O)Nc2cccs2)cn1 9.16%
Cc1cc(F)ccc1S(=O)(=O)Nc1ccccc1C(=O)Nc1ccccc1-c1nc2ccccc2[nH]1 16.7%
Cc1cc(F)ccc1S(=O)(=O)Nc1ccccc1C(=O)Nc1ncn[nH]1 -4.68%
COc1ccccc1NC(=O)C(C)OC(=O)CN1C(=O)C2CC=CCC2C1=O (configuration not stated) -6.25%
COc1ccc(CCN2CC(C(=O)N(C)CCn3nc(C)cc3C)CCC2=O)cc1 (configuration not stated) 6.02%
Cc1ccc(C)n1-c1ccc(C(=O)NN)cc1 -3.66%
Cc1cc(N)ccc1-n1c(C)ccc1C 15.6%
Cc1ccc(C)n1-c1cccc(C(=O)Nc2ccccc2)c1 18.2%
Cc1ccc(-c2ccccc2)n1-c1cccc(C(=O)O)c1 0.87%
Cc1cc(C)n(Cc2ccc(C(=O)O)cc2)n1 -1.33%
CCc1ccc(C(=O)O)cc1 0.16%
Cc1ccc(-c2ccccc2)n1-c1ccc(C(=O)O)cc1 -4.6%
Cc1cc(C(=O)O)ccc1-n1c(C)cc(C=C2C(=O)c3ccccc3C2=O)c1C -10.7%
Cc1cc(C)cc(NC(=O)CCNS(=O)(=O)c2ccc3c(c2)oc(=O)n3C)c1 17.7%

From PubChem BioAssay AID1117319 (Southern Research Institute, 2015)
